The list is not random: actives were taken first. Their share in the collection is about 12%.
AMA1-RON2 inh – inhibitors of Plasmodium falciparum AMA1-RON2 interaction | hit rate 0.2% among 360,000 | AlphaScreen AMA1-biotinylated RON2 peptide binding | Potency, µM (series often up to 58.2 µM), inactives show at the top dose activity change, negative = inhibition, actives largely listed as inhibitors | AID 720542;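 further: 0% = vehicle wells and -100% = peptide control; nearly all actives have a fitted effect of over 45% in size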
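AMA1 (3D7) with his tag at 25 nM final met compounds first, then biotinylated RON2 peptide at 25 nM; detection used donor plus acceptor beads, 10 µg/mL apiece, read by AlphaScreen after 30 min at room temperature.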
HCV inh – inhibitors of hepatitis C virus infection; Huh7.5.1 HCVcc-Cre infection, luciferase reporter, 44 h; Potency, µM (titrated, usually from 41.8 µM), inactives show top-dose activity change, negative = inhibition, most hits filed as inhibitors; hit rate 3.4% among 340,000; further: on the % scale 0 is the no-effect control and ±100 the full control effect
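After 44 h co-culture of compound, cells and HCVcc-Cre (~0.5 moi), substrate is added for 15 min at room temperature and luciferase measured over 15 sec. Cells were seeded at 1,000/well and pre-cultured 4 h.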
NS1 function inh – blocks influenza NS1 protein function; Potency, µM (highest dose often 46.1 µM), for inactives: top-dose activity, positive = more growth; hit rate 0.4% among 270,000; calls by dose curve; further: actives are rising curves; nearly all actives have a fitted effect of over 50% in size
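Growth recovery, yeast-based: influenza A NS1 expressed in S. cerevisiae causes slow growth, and suppressors are detected by OD600. The parent strain without NS1 is used as positive control.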
Pf growth 48h – P. falciparum growth inhibition at 48 hours (one generation); Potency, µM (series often up to 28.7 µM), without a hit: top-dose activity change, negative = inhibition, usual class: inhibitors; hit rate 5.9% among 310,000; P. falciparum luciferase growth in erythrocytes, 48 h; further: on the % scale 0 is the no-effect control and ±100 the full control effect
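First compound was added to culture medium, then infected red cells at 0.1% parasitemia and 2% hematocrit (final). After incubation at 37 C under 5% CO2, luciferase detection reagent was dispensed and light output recorded.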
SARS PLpro yeast – SARS-CoV PLP inhibition in yeast; S. cerevisiae expressing SARS-CoV PLpro, growth rescue; Potency, µM (series often up to 32.9 µM), without a hit: top-dose activity, positive = growth rescue, most hits filed as activators; hit rate 0.19% among 330,000; AID 485353; calls by dose curve; further: 0% is about no effect; nearly all actives have a fitted effect of over 55% in size
Pf growth 96h – inhibits malaria parasite growth, 96 h; hit rate 6.9% among 320,000; AID 504834; P. falciparum luciferase reporter growth, 96 h; Potency, µM (titrated, usually from 28.7 µM), for the others: at the top dose activity change, negative = inhibition, actives largely listed as inhibitors; further: on the % scale 0 is the no-effect control and ±100 the full control effect
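Two parasite generations (96 h, 37 C, 5% CO2) of compound exposure in infected erythrocytes (0.05% parasitemia, 2% hematocrit). Luciferase-reporter P. falciparum; decreased luminescence indicates inhibited growth, aimed at apicoplast-acting delayed death.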
* marks the source's active call; other numbers are inactive results; i = inactive; ? = inconclusive; · = no result shown; [ ] = another dose, or the depositor's remark. Unless noted, the call rests on the fitted dose curve; in most records, active means well fitted curve in the direction sought with a large enough effect; inconclusive means small, poorly fitted or top-dose-only effect, or another doubt; inactive means no such curve, though single readings can be large; an effect the other way counts as inactive or inconclusive. Potency means the concentration at half of the fitted maximal effect.

SMILES | AMA1-RON2 inh | HCV inh | NS1 function inh | Pf growth 48h | SARS PLpro yeast | Pf growth 96h
COC(=O)[C@@]12CCCCN1[C@H](c1ccc(-c3ccc(F)cc3)c(OC)c1)[C@H]1C(=O)N(C)C(=O)[C@H]12 | 4% | 4% | · | · | -8% | ·
CCOc1ccc(S(=O)(=O)N(CC)CC(=O)NCc2ccccn2)cc1C | 6% | -9% | -2% | 11% | 1% | ?
CC1CCN(c2cc(N3CCOCC3)c([N+](=O)[O-])cc2F)CC1 | -16% | -8% | -60% | ? | -9% | 15µM*
Cc1ccc(NC(=O)c2ccc(S(=O)(=O)NCC3CCCO3)cc2)cc1 (stereo unspecified) | 0% | -1% | 1% | -18% | -4% | -23%
F[B-](F)(F)c1cc2ccccc2s1 | -2% | 6%[8.37 µM] | · | · | · | ·
CCOC(=O)c1sc(NC(=O)c2ccccc2)cc1C | 12% | ? | -71% | · | -23% | ?
COC(=O)c1ccc(NC(=O)C[n+]2ccccc2)cc1 | 0% | 10% | -2% | -5% | -2% | 13µM*
OCCCN1CCN(CCCOc2ccccc2-c2ccccc2)CC1 | -23% | -24% | 11% | ? | 2% | 10µM*
CCc1c(C2(O)CCCCC2)[nH]c2c(C(=O)OC)cc(Cl)cc12 | 12% | ? | -132% | 10% | -36% | 1%
NS(=O)(=O)c1cccc(NC(=O)CSc2n[nH]c(-c3ccccc3Br)n2)c1 | 4% | -8% | · | · | · | ·
O=C(C1CCN(S(=O)(=O)c2cccc3nonc23)CC1)N1CCCCC1 | -6% | 6% | -8% | 42% | -3% | 2%
CCCCn1c(N)c(N(CCOC)C(=O)CSc2nc3ccc(C)cc3[nH]2)c(=O)[nH]c1=O | -9% | 15% | -8% | ? | -1% | 9.3µM*
CCn1cc(CN2CCCC(C(=O)Nc3ccc(-c4nc5ccccc5[nH]4)cc3)C2)c(C)n1 (stereo unspecified) | -12% | -18% | 3% | 2.1µM* | 13% | 26%
Cc1ncc(CO)c2c1Oc1nc(-c3ccccc3)nc(SCC(=O)Nc3cccc(O)c3)c1C2 | -2% | ? | 2% | 9.3µM* | 1% | -3%
CC(=O)Oc1ccccc1N1C(=O)c2ccc(C(=O)O)cc2C1=O | -2% | 3% | 7% | 11% | -1% | 4%
CCOC(=O)COc1ccccc1/C=N/O | -1% | -6% | -7% | -3% | 0% | 0%
c1ccc(Cn2nnc3c(N4CCc5ccccc5C4)ncnc32)cc1 | -20% | -24% | -40% | ? | -14% | 47%
Nc1ncc(Br)cc1S(=O)(=O)NCCC(=O)NCCc1ccccc1 | -5% | 12% | 7% | 5% | -4% | -15%
CCOC(=O)CN(C(=O)Cn1nnc(-c2ccc(OC)cc2)n1)C(C(=O)NC1CCCC1)c1ccc(F)cc1 (stereo unspecified) | -2% | ? | -1% | 13µM* | 8% | 15µM*
Cc1cc(C)c(OCC(O)CN2CCN(C(=O)c3ccccc3)CC2)c(C)c1 (stereo unspecified) | -27% | -11% | -18% | ? | 3% | 6.6µM*
Cc1cc(NC(=O)NC(C)(C(F)(F)F)C(F)(F)F)no1 | 12% | -3% | 3% | 18% | 1% | 9%
COc1ccc(Nc2nc(N3CCCC3)nc(N3CCCC3)n2)c(OC)c1 | -18% | 10µM* | 7% | · | -4%[6.58 µM] | 38%
CCn1c(SCC(=O)N2CCN(c3ccccc3)CC2)nc2c(c1=O)SC(C)C2 (stereo unspecified) | -16% | -10% | -42% | ? | -2% | ?
O=C(Nc1nc(-c2ccc(Cl)s2)cs1)c1cccs1 | 13% | 11µM* | -109% | ? | -20% | -18%
CCC(C(=O)NCc1cccnc1)c1ccccc1 (stereo unspecified) | -11% | 6% | 2% | 2% | 0% | ?
CN(Cc1nc2ccccc2c(=O)[nH]1)C(=O)c1ccc(S(=O)(=O)N(C)C)cc1 | 9% | -1% | 2% | · | 15% | ?

Bioassay records: PubChem, National Center for Advancing Translational Sciences (NCATS)
